Assay results reported in PubChem BioAssay AID620 (Sanford-Burnham Center for Chemical Genomics, 2007).
The campaign covered roughly 87,000 compounds. About 360 (0.41%) were called active. No stated cut-off is given here; in the data, active means cytotoxicity above about 50%; inactive means the rest. This excerpt belongs to a sample that is enriched for actives.

Assay: cytotoxicity in HT1080 fibrosarcoma cells, cell-based, fluorescence readout (AID 620);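 further: cells exposed to compound overnight then 4 h with Alamar Blue; 0% = vehicle DMSO and 100% = killing control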
Details: HT1080 viability, at 10 µM, stronger effect = higher value

Row | SMILES | cytotoxicity
1 | CCOC(=O)c1c(NC(=O)CCl)sc(C(=O)N(CC)CC)c1C | 53.8% (active)
2 | CC1(C)CC(=O)C(C2C3=C(CC(C)(C)CC3=O)Oc3ccccc32)=C(O)C1 (stereo not drawn) | -2.6% (inactive)
3 | COc1ccc(CCn2nnnc2C(C(C)C)N2CCC(C(N)=O)CC2)cc1OC (stereo not drawn) | 6% (inactive)
4 | CC1CC(=O)N(CC(=O)N2CCCC2)c2ccccc2S1 (stereo not drawn) | 1.5% (inactive)
5 | CCOC(=O)C1CCN(C(=O)Nc2ccc3nc(C)c(C)nc3c2)CC1 | 2.9% (inactive)
6 | COc1ccc(S(=O)(=O)n2nc(-c3cc(OC)c(OC)c(OC)c3)cc2N)cc1OC | 1.5% (inactive)
7 | COc1cccc(C2N(c3ccccn3)C(=O)C3CCCN32)c1OC (stereo not drawn) | -9.8% (inactive)
8 | CC(=O)NC1C(=O)N(C)c2ccc(Br)cc21 (stereo not drawn) | -16.4% (inactive)
9 | O=C(Nc1cccc(-c2nc3ccccc3o2)c1)c1ccc(N2C(=O)C3C4C=CC(C4)C3C2=O)cc1 (stereo not drawn) | 21.5% (inactive)
10 | COCCCNC(=O)CC(NS(=O)(=O)c1ccc(Cl)cc1)c1ccco1 (stereo not drawn) | -9.5% (inactive)
11 | Cc1ccc(Nc2cc(C)nn2-c2nc(C)cc(C)n2)cc1 | -13.7% (inactive)
12 | CC(SC(=S)N1CCOCC1)C(=O)O (stereo not drawn) | 7.1% (inactive)
13 | CC(=O)N1CCc2cc(S(=O)(=O)NC(C(=O)Nc3nc(C)cs3)C(C)C)ccc21 (stereo not drawn) | 11.9% (inactive)
14 | COc1cc(C2C(C#N)=C(N)Oc3cc(O)ccc32)cc2c1OCO2 (stereo not drawn) | -6.6% (inactive)
15 | CCOC(=O)c1c(NC(=O)CN(C)C)sc(C(=O)N(CC)CC)c1C | 25.3% (inactive)
16 | Cc1ccc(NC(=O)CN2CCCCCC2)c(Br)c1 | -14.9% (inactive)
17 | CSC1CCCCC1(O)CSc1nc2ccccc2o1 (stereo not drawn) | -0.9% (inactive)
18 | Cc1ccc2c(c1)c1c3n2CCCNC3CCC1 (stereo not drawn) | -1.3% (inactive)
19 | CCOc1ccc(-c2nc(S(=O)(=O)c3ccccc3)c(NCc3cccnc3)o2)cc1 | 0.3% (inactive)
20 | O=C(c1cnn2cccnc12)N1CCN(c2ccccc2)CC1 | 6.5% (inactive)
21 | CCCc1nc2oc3cc(OC)ccc3c(=O)c2c(=O)n1Cc1ccco1 | -4.1% (inactive)
22 | O=C(Nc1ccc(N2CCN(C(=O)c3ccccc3)CC2)c(Cl)c1)c1ccc(Br)o1 | 22.5% (inactive)
23 | Cn1nnnc1Sc1ncnc2scc(-c3ccc(F)cc3)c12 | 20% (inactive)
24 | CN1CC[n+]2c(CN3C(=O)c4ccccc4C3=O)csc21 | 15.5% (inactive)
25 | O=C(NCC(c1cccs1)N1CCOCC1)c1ccc(Br)o1 (stereo not drawn) | 56.3% (active)

Row | SMILES | cytotoxicity
26 | CCCCCCCCCn1c2c(c(=N)c3c1CCC3)CCC2 | 51.6% (active)
27 | CCCC(C)C1C(C#N)=C(N)Oc2cc(C)oc(=O)c21 (stereo not drawn) | 0.8% (inactive)
28 | COc1cc(C2C(C#N)=C(C)NC3=C2C(=O)c2ccccc23)cc(OC)c1OC (stereo not drawn) | 68.6% (active)
29 | CCCCCCSc1cc(C)nc2ncnn12 | -4.5% (inactive)
30 | COC(=O)CSc1cc(C)nc(SC)n1 | -7.3% (inactive)
31 | Cc1ccsc1C(=O)N1CC(=O)Nc2ccccc21 | -1.3% (inactive)
32 | CC(C(=O)Oc1ccc2c(c1)OCO2)N1C(=O)c2ccccc2C1=O (stereo not drawn) | 3.4% (inactive)
33 | COc1cc(OC)cc(-n2nnnc2SCC(=O)N2CCCC2)c1 | -5.2% (inactive)
34 | COc1ccc(-c2nnc3n2N=C(C)CS3)cc1 | -10.3% (inactive)
35 | COc1cc(OC)c(NC(=O)CCc2ccccc2)cc1Cl | -15.4% (inactive)
36 | O=C(Nc1ccc(CN2CCOCC2)cc1)c1cc2ccccc2o1 | 8.9% (inactive)
37 | CN(C)c1ccc(-c2nn3c(-c4ccncc4)nnc3s2)cc1 | 0.5% (inactive)
38 | Cc1c(NC(=O)c2ccc(=O)oc2)c(=O)n(-c2ccccc2)n1C | 32.6% (inactive)
39 | CCC(=O)Nc1ccc(NC(=O)c2cc3ccccc3o2)cc1 | -1.5% (inactive)
40 | O=C(NC1CC1)c1sccc1-n1cccc1 | 4% (inactive)
41 | COc1ccccc1NC1=NC(c2ccc(Cl)cc2)N=C(N)N1 (stereo not drawn) | 60.5% (active)
42 | CCSC1(SCC)N=C(N)C2(C#N)C(c3ccccc3)NC(C)=C(C)C12C#N (stereo not drawn) | 6.9% (inactive)
43 | O=C(CSCc1ccccc1)Nc1ccc(Cl)cn1 | 20.2% (inactive)
44 | CNC(=O)CSc1nc2nc(C)cc(C)n2n1 | 16.5% (inactive)
45 | CCOC(=O)C1=C(N)n2c(s/c(=C\c3ccco3)c2=O)=C(C(=O)OCC)C1c1ccco1 (stereo not drawn) | 36.1% (inactive)
46 | CCCCn1c(SCC(=O)N2CCC(C)CC2)nc2cc(S(N)(=O)=O)ccc21 | 27.9% (inactive)
47 | COc1ccc(C2C3=C(CC(C)(C)CC3=O)Oc3ncn(CCCn4ccnc4)c(=N)c32)cc1 (stereo not drawn) | 20.5% (inactive)
48 | COc1ccc(-c2nnc3n2N=C(c2ccccc2)CS3)cc1OC | -10.6% (inactive)
49 | COc1ccc(-n2nnnc2SCC(=O)NCCc2ccc(OC)c(OC)c2)cc1 | -21.1% (inactive)
50 | O=C(CCl)N(c1ccccc1)c1c[nH]c2ccccc12 | 71% (active)

Row | SMILES | cytotoxicity
51 | O=C(CCn1c(=O)sc2ccccc21)NCCN1CCOCC1 | 4.4% (inactive)
52 | CCOC(=O)c1cn(CC(=O)Nc2ccc(C)cc2)nn1 | -1.5% (inactive)
53 | Cc1ccccc1-n1c(SCC(=O)N2CCN(c3ccccc3)CC2)nnc1-c1ccncc1 | -3.7% (inactive)
54 | O=S(=O)(c1ccc(Oc2ccc(S(=O)(=O)N3CCOCC3)cc2)cc1)N1CCOCC1 | -8.2% (inactive)
55 | Cc1[nH]nc2c1C(C1CC=CCC1)C(C#N)=C(N)O2 (stereo not drawn) | 73% (active)
56 | COc1cccc(C2c3c(-c4cc(Cl)c(C)cc4O)n[nH]c3C(=O)N2Cc2cccnc2)c1 (stereo not drawn) | -4.8% (inactive)
57 | Cc1cc(C(=O)OCC(=O)N2CCN(C(=O)c3ccco3)CC2)c(C)n1-c1ccc(F)cc1 | -4.9% (inactive)
58 | Cc1ccc(NC(=O)N(CCCN2CCOCC2)Cc2cc3cc4c(cc3[nH]c2=O)OCO4)cc1 | -5.1% (inactive)
59 | CC1=C(C(=O)OCc2ccccc2)C(c2ccco2)C2=C(CC(C)(C)CC2=O)N1 (stereo not drawn) | -6.1% (inactive)
60 | COC(=O)CSc1nc(-c2ccc(F)cc2)cc(C(F)(F)F)n1 | -10% (inactive)
61 | CCOc1ccccc1NC(=O)CN(c1ccc(C)cc1)S(=O)(=O)c1c(C)noc1C | -3.3% (inactive)
62 | CCOC(=O)COc1ccc(S(=O)(=O)N2CCN(c3ccccc3F)CC2)cc1 | -0.3% (inactive)
63 | CCOCC(=O)Nc1nnc(COc2ccc(Cl)cc2)s1 | 17.8% (inactive)
64 | CC(C)NC(=O)c1ccccc1-c1nc(-c2ccccc2Cl)no1 | 50.9% (active)
65 | Cn1cc(/C=N/n2cnc3scc(-c4ccccc4)c3c2=O)c2ccccc21 | 52.6% (active)
66 | N=c1c(C(=O)NC2CCCC2)cc2c(=O)n3ccccc3nc2n1C1CCCC1 | 7.6% (inactive)
67 | CCCCCCSC1=C(C#N)C(c2ccc(C)o2)CC(=O)N1 (stereo not drawn) | 29.7% (inactive)
68 | O=C(Nc1ccc(N2CCOCC2)c(Cl)c1)c1cc2ccccc2o1 | 89.6% (active)
69 | Nc1nonc1C(=O)NCCNCc1ccccc1OCc1ccccc1F | 0.5% (inactive)
70 | COc1ccc(N/N=C(\C=N\O)C(=O)c2ccc(OC)cc2)cc1 | 59% (active)
71 | O=C(Nc1ccc2c(c1)OCO2)OCc1ccccc1 | 13.2% (inactive)
72 | O=C(CSc1oc(-c2ccc(F)cc2)nc1S(=O)(=O)c1ccc(F)cc1)NCC1CCCO1 (stereo not drawn) | 4.4% (inactive)
73 | Cc1ccc(-n2c(C)nc3c(cnn3-c3ccc(F)cc3)c2=O)cc1 | -1.6% (inactive)
74 | CN(C)CC(C(=O)c1ccccc1)c1ccccc1 (stereo not drawn) | 57.7% (active)
75 | CCOC(=O)C(C)Oc1cccc2c(=O)n(CC(=O)NCc3ccco3)ccc12 (stereo not drawn) | 65.3% (active)

Row | SMILES | cytotoxicity
76 | Cc1occc1C(=O)Nc1ccc2c(c1)OCCO2 | 11.2% (inactive)
77 | O=S(=O)(Nc1cccc2c1ccc1cccn12)c1cccs1 | -4.6% (inactive)
78 | N#CC1=C(N)Oc2cc(O)ccc2C1c1cccs1 (stereo not drawn) | -3.3% (inactive)
79 | CCc1ccc(NC(=O)c2ccccc2NC(=O)C2CCCO2)cc1 (stereo not drawn) | -5.7% (inactive)
80 | O=C(NCc1ccccc1)C1(c2ccccc2)CCN(S(=O)(=O)c2ccccc2)CC1 | -1.9% (inactive)
81 | COc1cccc(C2=NOC(C(=O)NCc3cccs3)C2)c1 (stereo not drawn) | -1.8% (inactive)
82 | Cc1cc(C)cc(N(CC(=O)N2CCN(Cc3ccccc3)CC2)S(=O)(=O)c2c(C)noc2C)c1 | -0.8% (inactive)
83 | CC(C)CCn1c(N)c(S(=O)(=O)c2cccs2)c2nc3ccccc3nc21 | 57% (active)
84 | CCN(CC)c1ccc2c(c1)OC(N)=C(C#N)C2c1cccnc1 (stereo not drawn) | 67.5% (active)
85 | NC(=O)c1nsc(C(=O)N(CC(=O)NCc2ccc3c(c2)OCO3)C2CCCCC2)c1N | -0.4% (inactive)
86 | Cc1ccccc1NS(=O)(=O)c1ccc(F)cc1 | 6.2% (inactive)
87 | CCOC(=O)c1c(C)[nH]c(C(=O)OCC(=O)N2CCc3ccccc32)c1C | -4.1% (inactive)
88 | Brc1ccc(-c2nnc3n2-c2ccccc2CC3)cc1 | 2% (inactive)
89 | O=C(NCc1ccco1)C(C(=O)c1ccc(F)cc1)n1ccccc1=O (stereo not drawn) | -0.6% (inactive)
90 | CCC(c1nnnn1C1CCCC1)N1CCN(c2ccccc2F)CC1 (stereo not drawn) | -20.4% (inactive)
91 | Cc1ccccc1-c1nc(CN2CCCC(C(=O)NCc3cccnc3)C2)c(C)o1 (stereo not drawn) | -7.7% (inactive)
92 | c1ccc(-c2nnc3sc(-c4cc5ccccc5o4)nn23)cc1 | -3.1% (inactive)
93 | Cc1cc(C)c(C)c(S(=O)(=O)NCc2ccco2)c1C | 24.4% (inactive)
94 | CC(C)(C)NC(=O)c1ccccc1-c1nc(-c2ccccc2Cl)no1 | -5.2% (inactive)
95 | CCOC(=O)c1[nH]c(C)c(C(=O)OCC(=O)N2CCc3ccccc32)c1C | 6.7% (inactive)
96 | Cc1noc(C)c1C(=O)N1CCN(CCc2ccccc2)CC1 | -0.7% (inactive)
97 | CC(C)c1ccc(C(=O)CSc2ncn[nH]2)cc1 | -3.4% (inactive)
98 | O=C(CSc1nnc(COc2ccc(Cl)cc2)o1)N1CCN(c2ccccc2)CC1 | 1.3% (inactive)
